Source: PubChem BioAssay AID1159580 (chemical genetic matrix, 2015)
The campaign covered roughly 5,500 compounds. About 2,000 (36%) were called active. Inconclusive results (about 18%) are left out. No stated cut-off is given here; in the data, active means normalized growth mostly below about 0.91 (no sharp cut-off); inconclusive means no clear call, values can overlap the other calls; inactive means mostly above about 0.92. The list shows a part of the results.

Experiment: chemical genetic growth profiling, strain panel (AID 1159580);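 further: tested at 20 µM; growth read once vehicle control cultures reached saturation at 30 °C; 1 = growth at the plate median or of vehicle wells; lower values mean less growth of the strain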
Conditions: S. cerevisiae deletion strains, growth OD

Measured: normalized growth

Cc1ncc(CSSCc2cnc(C)c(O)c2CO)c(CO)c1O
inactive: locus YHR030C, strain SLT2, active compounds read low 1.01 | locus YHR079C, strain IRE1, active compounds read low 1.01 | locus YJL095W, strain BCK1, active compounds read low 0.995 | locus YJR066W, strain TOR1, active compounds read low 0.945 | locus YLR113W, strain HOG1, active compounds read low 0.983 | locus YNL183C, strain NPR1, active compounds read low 0.948 | locus YOR231W, strain MKK1, active compounds read low 1.01 | locus YPL256C, strain CLN2, active compounds read low 1.01
